Tests used:
Test in all cases: DAPPL (digital affinity profiling via proximity ligation, sequencing); 10 mM Tris-HCl pH 7.5, 50 mM NaCl, 1 mM DTT, 4% glycerol, room temperature, 30 min; GST-TFs on glutathione beads, 16-mer random dsDNA library, 0.1% formaldehyde crosslink after washing; high values mean tight binding
Details in all cases: protein: recombinant; tags: N-terminal GST; dsDNA, one strand shown
ERF = target: T1, ERF (Homo sapiens, UniProt P50548 1-548)
T1 sequence: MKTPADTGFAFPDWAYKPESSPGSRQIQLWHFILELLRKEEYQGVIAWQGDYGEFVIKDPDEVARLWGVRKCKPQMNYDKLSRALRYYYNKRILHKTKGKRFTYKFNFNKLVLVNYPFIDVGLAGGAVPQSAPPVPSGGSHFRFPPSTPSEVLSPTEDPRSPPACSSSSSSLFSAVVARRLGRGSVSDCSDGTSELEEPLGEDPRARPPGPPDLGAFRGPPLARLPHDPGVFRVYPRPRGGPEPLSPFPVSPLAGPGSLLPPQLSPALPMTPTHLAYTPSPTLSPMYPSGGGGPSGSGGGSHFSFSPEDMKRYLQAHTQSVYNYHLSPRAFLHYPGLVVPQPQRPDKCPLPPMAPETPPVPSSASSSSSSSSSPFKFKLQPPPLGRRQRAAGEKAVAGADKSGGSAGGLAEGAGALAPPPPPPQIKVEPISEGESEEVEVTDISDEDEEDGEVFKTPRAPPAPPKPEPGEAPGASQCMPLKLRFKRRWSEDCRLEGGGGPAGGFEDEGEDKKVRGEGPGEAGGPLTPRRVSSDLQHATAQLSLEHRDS
Procedure, shortened: (§1)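 After expression in yeast as GST fusions, human transcription factors were bound to glutathione beads, DNA-barcoded and mixed with a tag-only sample. The pools were incubated with 200 nmole of a 16-mer random double-stranded DNA library in Tris/NaCl/DTT/glycerol buffer (30 min, room temperature), washed and crosslinked with 0.1% formaldehyde. Proximity ligation with BsaI/T4 ligase ran for 1 h at 37 °C, before PCR amplification and sequencing on an Illumina NextSeq500. Binding signal is a hexamer's read frequency for a factor divided by its frequency for the tag-only sample.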

ETV3L = target: T2, ETV3L (Homo sapiens, UniProt Q6ZN32 1-361)
T2 sequence: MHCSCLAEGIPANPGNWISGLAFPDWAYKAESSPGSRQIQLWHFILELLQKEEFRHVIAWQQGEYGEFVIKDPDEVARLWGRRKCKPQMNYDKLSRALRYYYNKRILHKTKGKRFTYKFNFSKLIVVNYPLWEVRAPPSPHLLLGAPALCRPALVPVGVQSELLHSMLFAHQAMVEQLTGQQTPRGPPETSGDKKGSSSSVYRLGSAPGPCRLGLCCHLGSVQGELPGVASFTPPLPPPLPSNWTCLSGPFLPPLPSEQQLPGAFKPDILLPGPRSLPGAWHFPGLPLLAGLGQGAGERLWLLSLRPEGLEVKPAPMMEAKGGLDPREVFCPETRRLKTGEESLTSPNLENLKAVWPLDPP
Procedure, shortened: as §1

ETS2 = target: T3, ETS2 (Homo sapiens, UniProt P15036 1-469)
T3 sequence: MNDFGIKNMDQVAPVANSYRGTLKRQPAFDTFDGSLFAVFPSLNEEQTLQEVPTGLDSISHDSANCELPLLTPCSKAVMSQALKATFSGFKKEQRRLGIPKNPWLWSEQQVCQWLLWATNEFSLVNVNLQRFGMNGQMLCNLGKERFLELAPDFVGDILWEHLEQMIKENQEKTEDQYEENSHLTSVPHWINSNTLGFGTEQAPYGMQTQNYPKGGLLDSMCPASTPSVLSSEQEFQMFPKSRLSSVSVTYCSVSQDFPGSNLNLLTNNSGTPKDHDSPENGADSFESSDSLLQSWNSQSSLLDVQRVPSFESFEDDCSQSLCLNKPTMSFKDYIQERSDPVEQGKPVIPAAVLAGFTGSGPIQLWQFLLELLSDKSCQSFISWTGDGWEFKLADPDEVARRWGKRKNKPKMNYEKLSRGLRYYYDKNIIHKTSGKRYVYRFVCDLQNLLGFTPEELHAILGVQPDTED
Procedure, shortened: as §1

SPDEF = target: T4, SPDEF (Homo sapiens, UniProt O95238 1-335)
T4 sequence: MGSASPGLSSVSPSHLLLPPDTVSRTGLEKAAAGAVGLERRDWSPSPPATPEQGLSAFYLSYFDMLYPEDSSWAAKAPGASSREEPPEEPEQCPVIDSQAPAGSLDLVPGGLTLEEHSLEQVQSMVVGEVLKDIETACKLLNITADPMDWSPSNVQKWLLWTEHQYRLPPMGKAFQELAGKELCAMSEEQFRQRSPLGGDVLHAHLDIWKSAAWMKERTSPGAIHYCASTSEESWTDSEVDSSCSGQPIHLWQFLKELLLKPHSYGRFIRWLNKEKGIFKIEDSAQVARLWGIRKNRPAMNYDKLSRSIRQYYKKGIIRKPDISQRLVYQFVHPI
Procedure, shortened: as §1

ETV7 = target: T5, ETV7 (Homo sapiens, UniProt Q9Y603 1-341)
T5 sequence: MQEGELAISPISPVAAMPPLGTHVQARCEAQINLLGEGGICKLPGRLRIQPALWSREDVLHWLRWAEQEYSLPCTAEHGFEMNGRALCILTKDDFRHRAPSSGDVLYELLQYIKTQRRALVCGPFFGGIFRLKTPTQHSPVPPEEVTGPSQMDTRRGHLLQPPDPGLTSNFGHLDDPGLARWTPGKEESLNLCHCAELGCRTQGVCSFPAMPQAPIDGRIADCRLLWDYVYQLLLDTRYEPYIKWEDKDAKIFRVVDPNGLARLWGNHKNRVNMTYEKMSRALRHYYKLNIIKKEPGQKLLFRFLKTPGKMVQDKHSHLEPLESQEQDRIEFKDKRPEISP
Procedure, shortened: as §1

ELF5 = target: T6, ELF5 (Homo sapiens, UniProt Q9UKW6-2 1-255)
T6 sequence: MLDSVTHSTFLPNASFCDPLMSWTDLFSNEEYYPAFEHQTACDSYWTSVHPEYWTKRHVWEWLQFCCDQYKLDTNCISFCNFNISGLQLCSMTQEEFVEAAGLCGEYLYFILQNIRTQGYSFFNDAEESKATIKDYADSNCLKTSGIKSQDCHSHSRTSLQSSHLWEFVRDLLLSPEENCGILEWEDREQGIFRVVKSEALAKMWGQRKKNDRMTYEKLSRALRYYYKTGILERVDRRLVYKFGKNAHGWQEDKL
Procedure, shortened: as §1

ETV3 = target: T7, ETV3 (Homo sapiens, UniProt P41162-2 1-143)
T7 sequence: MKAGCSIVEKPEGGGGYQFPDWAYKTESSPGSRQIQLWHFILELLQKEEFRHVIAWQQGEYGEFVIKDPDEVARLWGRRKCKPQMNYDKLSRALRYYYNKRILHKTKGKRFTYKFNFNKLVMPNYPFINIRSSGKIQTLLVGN
Procedure, shortened: as §1

ETV6 = ETV6 (Homo sapiens, UniProt P41212 1-452)
ETV6, sequence (P41212 whole entry): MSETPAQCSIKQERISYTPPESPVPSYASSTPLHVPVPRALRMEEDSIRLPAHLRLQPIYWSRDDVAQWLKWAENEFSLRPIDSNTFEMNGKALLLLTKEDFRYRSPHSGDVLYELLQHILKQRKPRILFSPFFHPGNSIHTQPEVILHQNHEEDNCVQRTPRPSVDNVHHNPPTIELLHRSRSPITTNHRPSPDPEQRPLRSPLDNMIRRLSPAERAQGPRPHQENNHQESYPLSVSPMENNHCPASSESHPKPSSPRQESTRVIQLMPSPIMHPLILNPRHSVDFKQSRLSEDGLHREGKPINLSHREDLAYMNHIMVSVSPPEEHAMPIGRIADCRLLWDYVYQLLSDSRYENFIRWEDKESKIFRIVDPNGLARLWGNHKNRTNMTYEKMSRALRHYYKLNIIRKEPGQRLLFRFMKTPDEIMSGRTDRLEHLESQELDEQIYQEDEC
Procedure, shortened: as §1

Sequence: AGGTCT
- binding signal (ERF): 1.26 fold enrichment (6-mer frequency, TF over GST control)
- binding signal (ETV3L): 1.14 fold enrichment (6-mer frequency, TF over GST control)
- binding signal (ETS2): 1.2 fold enrichment (6-mer frequency, TF over GST control)
- binding signal (SPDEF): 1.1 fold enrichment (6-mer frequency, TF over GST control)
- binding signal (ETV7): 1.2 fold enrichment (6-mer frequency, TF over GST control)
- binding signal (ELF5): 1.16 fold enrichment (6-mer frequency, TF over GST control)
- binding signal (ETV3): 1.11 fold enrichment (6-mer frequency, TF over GST control)
- binding signal (ETV6): 1.07 fold enrichment (6-mer frequency, TF over GST control)

Sequence: CCTAAG
- binding signal (ERF): 1.11 fold enrichment (6-mer frequency, TF over GST control)
- binding signal (ETV3L): 1.12 fold enrichment (6-mer frequency, TF over GST control)
- binding signal (ETS2): 1.09 fold enrichment (6-mer frequency, TF over GST control)
- binding signal (SPDEF): 1.08 fold enrichment (6-mer frequency, TF over GST control)
- binding signal (ETV7): 1.09 fold enrichment (6-mer frequency, TF over GST control)
- binding signal (ELF5): 1.11 fold enrichment (6-mer frequency, TF over GST control)
- binding signal (ETV3): 1.06 fold enrichment (6-mer frequency, TF over GST control)
- binding signal (ETV6): 1.11 fold enrichment (6-mer frequency, TF over GST control)

Sequence: TTATAT
- binding signal (ERF): 1.23 fold enrichment (6-mer frequency, TF over GST control)
- binding signal (ETV3L): 1.37 fold enrichment (6-mer frequency, TF over GST control)
- binding signal (ETS2): 1.39 fold enrichment (6-mer frequency, TF over GST control)
- binding signal (SPDEF): 1.4 fold enrichment (6-mer frequency, TF over GST control)
- binding signal (ETV7): 1.38 fold enrichment (6-mer frequency, TF over GST control)
- binding signal (ELF5): 1.28 fold enrichment (6-mer frequency, TF over GST control)
- binding signal (ETV3): 1.44 fold enrichment (6-mer frequency, TF over GST control)
- binding signal (ETV6): 1.36 fold enrichment (6-mer frequency, TF over GST control)

Sequence: ATATAA
- binding signal (ERF): 1.16 fold enrichment (6-mer frequency, TF over GST control)
- binding signal (ETV3L): 1.23 fold enrichment (6-mer frequency, TF over GST control)
- binding signal (ETS2): 1.2 fold enrichment (6-mer frequency, TF over GST control)
- binding signal (SPDEF): 1.19 fold enrichment (6-mer frequency, TF over GST control)
- binding signal (ETV7): 1.16 fold enrichment (6-mer frequency, TF over GST control)
- binding signal (ELF5): 1.16 fold enrichment (6-mer frequency, TF over GST control)
- binding signal (ETV3): 1.27 fold enrichment (6-mer frequency, TF over GST control)
- binding signal (ETV6): 1.25 fold enrichment (6-mer frequency, TF over GST control)

Sequence: CCAATC
- binding signal (ERF): 1.03 fold enrichment (6-mer frequency, TF over GST control)
- binding signal (ETV3L): 1.19 fold enrichment (6-mer frequency, TF over GST control)
- binding signal (ETS2): 1.19 fold enrichment (6-mer frequency, TF over GST control)
- binding signal (SPDEF): 1.16 fold enrichment (6-mer frequency, TF over GST control)
- binding signal (ETV7): 1.23 fold enrichment (6-mer frequency, TF over GST control)
- binding signal (ELF5): 1.16 fold enrichment (6-mer frequency, TF over GST control)
- binding signal (ETV3): 1.15 fold enrichment (6-mer frequency, TF over GST control)
- binding signal (ETV6): 1.15 fold enrichment (6-mer frequency, TF over GST control)

Sequence: ATATAC
- binding signal (ERF): 1.19 fold enrichment (6-mer frequency, TF over GST control)
- binding signal (ETV3L): 1.17 fold enrichment (6-mer frequency, TF over GST control)
- binding signal (ETS2): 1.26 fold enrichment (6-mer frequency, TF over GST control)
- binding signal (SPDEF): 1.29 fold enrichment (6-mer frequency, TF over GST control)
- binding signal (ETV7): 1.24 fold enrichment (6-mer frequency, TF over GST control)
- binding signal (ELF5): 1.12 fold enrichment (6-mer frequency, TF over GST control)
- binding signal (ETV3): 1.17 fold enrichment (6-mer frequency, TF over GST control)
- binding signal (ETV6): 1.19 fold enrichment (6-mer frequency, TF over GST control)

Sequence: CAACTT
- binding signal (ERF): 1.44 fold enrichment (6-mer frequency, TF over GST control)
- binding signal (ETV3L): 1.51 fold enrichment (6-mer frequency, TF over GST control)
- binding signal (ETS2): 1.6 fold enrichment (6-mer frequency, TF over GST control)
- binding signal (SPDEF): 1.49 fold enrichment (6-mer frequency, TF over GST control)
- binding signal (ETV7): 1.37 fold enrichment (6-mer frequency, TF over GST control)
- binding signal (ELF5): 1.61 fold enrichment (6-mer frequency, TF over GST control)
- binding signal (ETV3): 1.55 fold enrichment (6-mer frequency, TF over GST control)
- binding signal (ETV6): 1.62 fold enrichment (6-mer frequency, TF over GST control)

Sequence: TATGAT
- binding signal (ERF): 1.22 fold enrichment (6-mer frequency, TF over GST control)
- binding signal (ETV3L): 1.18 fold enrichment (6-mer frequency, TF over GST control)
- binding signal (ETS2): 1.17 fold enrichment (6-mer frequency, TF over GST control)
- binding signal (SPDEF): 1.23 fold enrichment (6-mer frequency, TF over GST control)
- binding signal (ETV7): 1.25 fold enrichment (6-mer frequency, TF over GST control)
- binding signal (ELF5): 1.26 fold enrichment (6-mer frequency, TF over GST control)
- binding signal (ETV3): 1.26 fold enrichment (6-mer frequency, TF over GST control)
- binding signal (ETV6): 1.17 fold enrichment (6-mer frequency, TF over GST control)

Sequence: CTGCTG
- binding signal (ERF): 1.08 fold enrichment (6-mer frequency, TF over GST control)
- binding signal (ETV3L): 1.3 fold enrichment (6-mer frequency, TF over GST control)
- binding signal (ETS2): 1.36 fold enrichment (6-mer frequency, TF over GST control)
- binding signal (SPDEF): 1.26 fold enrichment (6-mer frequency, TF over GST control)
- binding signal (ETV7): 1.13 fold enrichment (6-mer frequency, TF over GST control)
- binding signal (ELF5): 1.27 fold enrichment (6-mer frequency, TF over GST control)
- binding signal (ETV3): 1.27 fold enrichment (6-mer frequency, TF over GST control)
- binding signal (ETV6): 1.22 fold enrichment (6-mer frequency, TF over GST control)

Reference: paper PMC7862700, “An all-to-all approach to the identification of sequence-specific readers for epigenetic DNA modifications on cytosine”
